Source: PubChem
HCT116 PTEN-null: growth suppression of PTEN-null HCT116, primary screen, cell-based, CellTiter-Glo. HCT116 PTEN-null viability, 60 h; stronger effect = lower value. viability, % at 10 µM. hit rate 1.2% among 140,000. AID 827, 2007;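 active = viability at or below a set limit, 4 SD under the median of all tested compounds, cut at about 3.7% in these data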;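 also: PTEN knockout HCT116 line with beta catenin targeted HCT116 as companion control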
INS promoter inh: inhibitors of insulin promoter-driven GFP, primary screen, imaging, TRM-6 cells (human fetal islet line), eGFP reporter, cell count; reporter expression induced with tamoxifen; inhibition, % at 2 µM; hit rate 0.9% among 130,000; AID 1273, 2008;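 active = inhibition above the mean plus 3 SD, with well images judged a real hit on visual review, cut at about 60% in these data, passing the limit was not always enough; inconclusive = inhibition over the cutoff but images rejected on review; inactive = inhibition not above the cutoff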
Autophagy HCS: autophagy modulators in MEF cells, primary screen, imaging, high-content, MEF GFP-LC3; AID 463193, 2010; calls only at 10 µM (by protocol); hit rate 0.98% among 190,000; MEF GFP-LC3 puncta imaging; test concentration mostly 10 µM;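 active = percentage of spot-positive cells more than 3 SD above its plate mean, without a fluorescence outlier flag or 80% toxicity; inconclusive = no clear call, values can overlap the other calls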;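 also: spot-positive cell cutoff set from DMSO-treated cells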
Ins promoter up: insulin promoter activators in MIN6 cells, imaging, high-content screening, mouse beta cells. MIN6 insulin promoter-GFP reporter; stronger effect = higher value. hit rate 0.3% among 190,000. z-score at 5 µM;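 active = z-score above 3 at 5 µM with at least 500 cells counted in the well; inconclusive = wells under 500 cells, flagged as cytotoxic or low count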
Lmaj promast: Leishmania major promastigote growth inhibition, primary screen; Leishmania major promastigotes, resazurin fluorescence viability; hit rate 9% among 200,000; inhibition, % at 10 µM; AID 1063, 2008; in the data active = inhibition above about 50%;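 also: promastigotes grown with compound for 44 hours at 28 °C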
HCT116 bCat-KO: primary screen for growth suppressors in beta-catenin knockout HCT116 cells (colon tumor, human); AID 818, 2007; viability, % at 10 µM; hit rate 1.5% among 140,000; HCT116 beta-catenin knockout viability, CellTiter-Glo, 60 h; stronger effect = lower value;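 active = viability at or under a set limit, the compound median less 4 SD, cut at about 6% in these data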;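 also: 0% = Hyamine 1622 control at 20 µM and 100% = untreated cell control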
* = called active by the depositor; i = inactive; ? = inconclusive; / = not tested or not shown; + = active, no number. Rows were chosen to be rich in hits. Some 9.6% of all compounds tested hit in one or more screens of this group.

SMILES	HCT116 PTEN-null	INS promoter inh	Autophagy HCS	Ins promoter up	Lmaj promast	HCT116 bCat-KO
Cc1nn(C)cc1CNC(=O)c1cccc(Cl)c1	104.6	26.7	i	-0.43	-4.8	94.6
Cc1ccc(NC(=O)CS(=O)CC(=O)NC2CCN(Cc3ccccc3)CC2)c(C)c1 (stereo unspecified)	103.4	52.9	i	-1.15	-4.3	99.9
Cc1ncc(CO)c(/C=N/NC(=O)c2cc3c(s2)CCCC3)c1O	/	/	i	-0.8	98.2*	/
CC(C)CC1NC(=O)N(CCCCN2C(=O)c3ccccc3C2=O)C1=O (stereo unspecified)	/	/	i	-0.67	-9.1	/
O=C(c1ccc(Cl)cc1)C1CCCN(Cc2cnn(-c3ccccc3)c2)C1 (stereo unspecified)	/	/	i	0.84	84.2*	/
CCOc1ccc(NC(=O)CN2CCN(C3c4ccccc4-c4ccccc43)CC2)cc1	95.0	9.3	i	0.29	89.7*	72.0
Cc1ccc(Cn2c(NS(=O)(=O)c3ccccc3)nc3ccccc32)cc1	62.1	-39.3	i	/	11.4	70.9
CCC(C)(C)n1nnnc1C(c1cc2cc(C)cc(C)c2[nH]c1=O)N1CCN(Cc2ccc3c(c2)OCO3)CC1 (stereo unspecified)	66.8	50.0	+	/	45.5	71.3
O=C(NC1CC2CCCC(C1)N2Cc1ccccc1)C1CCCCC1 (stereo unspecified)	/	/	i	-0.24	83.6*	/
Cc1cc(C)cc(NC(=S)NCC2CCCO2)c1 (stereo unspecified)	96.5	-46.0	i	0.95	11.3	96.5
COc1ccc(/C=C/C(=O)c2ccc(NC(=O)c3cccs3)cc2)cc1OC	1.8*	-60.7	i	-0.35	98.2*	1.4*
CNC(=O)c1ccc(N(Cc2ccccc2C)S(C)(=O)=O)cc1	92.3	14.3	i	0.71	-6.0	89.5
Cc1ccc(C)c(CN2C(=O)C3(OCCCO3)c3ccccc32)c1	77.6	/	i	-0.1	57.9*	95.3
COc1ccc(N2Cc3ccccc3C2=NC(=O)c2ccc(C)cc2)cc1OC	/	/	i	0.27	5.7	/
Cc1cc(Nc2ccc3c(c2)OCCO3)c2ccccc2n1	66.3	0.0	i	-0.19	95.2*	61.5
CSCCC(NS(=O)(=O)c1ccccc1F)C(=O)OCc1ccccc1Cl (stereo unspecified)	96.9	-35.9	i	0.12	74.9*	90.2
CC(C)[C@H](NC(=O)c1ccccc1)C(=O)OCC(=O)NCCC1=CCCCC1	98.2	-40.7	i	0.63	59.0*	92.9
O=C(CSc1nnnn1-c1ccc2c(c1)OCCO2)Nc1nc2c(s1)CCCC2	89.1	28.6	i	0.78	6.2	79.1
COc1ccc(-c2c[n+](CC(=O)N3c4ccccc4Sc4ccccc43)c3n2CCC3)cc1	/	/	/	-3.33	/	/
CCc1cccc(CC)c1NC(=O)COC(=O)c1ccccc1-c1nc2ccccc2s1	59.9	36.7	i	-0.59	14.9	52.8
COC(=O)c1ccc(NC(=S)NCCC2=CCCCC2)cc1	70.8	-10.0	i	0.02	-3.0	72.8
O=C(CCn1cnc(-c2ccccc2)c1-c1ccccc1)N/N=C/c1ccc(O)cc1	36.0	-29.0	i	0.13	-0.3	35.2
COc1cc(CNn2cn[nH]c2=S)cc(Cl)c1OCc1ccccc1	94.5	-33.3	i	/	-4.2	101.2
COc1ccc(NC(=O)COC(=O)c2c(F)cccc2Cl)cc1OC	/	/	i	-0.02	10.1	/
COCCn1c(SCc2ccc(OC)c(F)c2)nc2ccccc2c1=O	/	/	i	-1.43	99.8*	/
SMILES	HCT116 PTEN-null	INS promoter inh	Autophagy HCS	Ins promoter up	Lmaj promast	HCT116 bCat-KO
CCOC(=O)C1(CCOC)CCN(Cc2ccc3nonc3c2)CC1	/	/	/	0.05	/	/
O=C(Cc1ccc([N+](=O)[O-])cc1)N1CCCCCC1	/	-55.6	i	0.08	-6.6	/
CC1CN(c2ccc(C(F)(F)F)cc2[N+](=O)[O-])CCN1S(C)(=O)=O (stereo unspecified)	71.5	-57.1	i	-0.14	76.5*	79.7
Cc1ccc(S(=O)(=O)N(C)C)cc1NC(=O)c1cc(=O)[nH]c2ccccc12	/	/	i	/	-1.2	/
Cc1ccc(OCC(=O)N/N=C/c2ccc3c(c2)OCO3)cc1C	/	-2.7	i	-0.34	8.6	/
CCN1CCCC1CNc1ncnc2c1[nH]c1ccc(Cl)cc12 (stereo unspecified)	61.2	21.2	+	-2.31	96.2*	56.0
CCOc1ccc(NC(=O)C2CCCN(S(=O)(=O)c3c(C)n[nH]c3C)C2)cc1 (stereo unspecified)	/	/	i	0	-0.9	/
COc1ccc(C(=O)N2CCC(C(=O)Nc3ccc4c(c3)OCO4)CC2)cc1	99.7	-20.7	i	0.85	52.3*	96.5
O=C(N/N=C/c1ccc(N2CCOCC2)cc1)c1ccccc1OCCOc1ccccc1	/	/	i	-1.5	60.9*	/
COc1cccc(NC(=O)Cn2c(=O)c3c(ncn3Cc3ccccc3)n(Cc3ccccc3)c2=O)c1	68.3	-47.8	i	/	69.4*	64.5
CS(=O)(=O)N1CCN(c2ccc(NC(=O)c3ccc([N+](=O)[O-])o3)cc2)CC1	/	/	i	0.34	94.7*	/
O=C1N/C(=C/c2cccs2)C(=O)N1Cc1ccccc1F	/	/	i	0.47	-9.0	/
O=c1[nH]c(N2CCOCC2)nc2ncn(Cc3ccccc3)c12	97.0	55.6	i	-0.63	-8.4	104.2
O=C(OCc1cncs1)c1ccccc1Cl	/	/	i	-0.05	-7.1	/
O=C(COc1ccccc1)Nc1cccc(-c2nc3cc4ccccc4cc3[nH]2)c1	1.1*	-60.0	i	-0.29	32.4	1.7*
OCC1CCCN(Cc2ccc(-c3ccccc3)cc2)C1 (stereo unspecified)	82.6	63.6	i	-0.28	95.6*	77.6
COc1ccc(-c2onc(C)c2-c2cscn2)c(O)c1	/	/	i	-1.36	-6.6	/
Clc1cc(Br)ccc1OCCN1CCOCC1	92.4	-29.6	i	0.54	92.6*	95.5
Cc1cc(C)nc(Nc2ccc(N3CCOCC3)cc2)n1	103.0	/	i	0.9	-4.4	100.8
COc1ccc(C(=O)C2CCCN(Cc3ccc4nonc4c3)C2)c(OC)c1 (stereo unspecified)	/	/	i	-0.1	88.4*	/
COCc1cc(CN2CCCC2)c(O)c2ncccc12	4.8	/	i	-1.78	100.5*	6.4
CCC(=O)c1cc(F)c(N2CCN(C(=O)Cc3ccccc3)CC2)cc1C	99.7	32.3	i	0.52	43.5	88.6
COc1ccc(C2c3[nH]c4ccccc4c3CCN2C(=O)c2cn3ccccc3n2)c(F)c1 (stereo unspecified)	/	/	i	-0.15	53.0*	/
